Assay results from the supplement of paper PMC10127200.
Structures can show the parent of a compound that is named as a salt.

These compounds were tested on OVCAR4 (assay: Euclidean distance of Cell Painting phenotypic profile (signed KS, 77 features) to DMSO centroid (dimensionless distance); 5 or 10 uM (library dependent); higher = stronger phenotypic change vs DMSO (phenoactivity)). Conditions: 48 h.
Summary of the method: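 Stained cells were imaged confocally at 20X with 9 fields per well, after 48 h of exposure to library compounds at 10 or 5 uM (set by library; 0.1% DMSO final). The cells were five cancer lines and a healthy fibroblast line. From the images, Harmony extracted 77 features, each expressed as a signed Kolmogorov-Smirnov statistic relative to same-plate vehicle wells. Phenoactivity is measured as Euclidean distance to the median vehicle profile, using plate-position-corrected, correlation-weighted profiles averaged across replicates at the top dose.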

Structure (SMILES) | Euclidean distance
CC(C)/N=c1\cc2n(-c3ccc(Cl)cc3)c3ccccc3nc-2cc1Nc1ccc(Cl)cc1 [Clofazimine] | 1.05
COc1ccc(CNC(=O)Nc2ncc([N+](=O)[O-])s2)cc1 | 0.694
NC(=O)N/N=C/c1ccc([N+](=O)[O-])o1 [Nitrofural] | 1.22
CC(=O)NS(=O)(=O)c1ccc(N)cc1 [Sulfacetamide sodium salt hydrate] | 1.53
CC(=O)NS(=O)(=O)c1ccc(N)cc1 [Sulfacetamide] | 1.01
CCC[C@@H]1C[C@@H](C(=O)N[C@@H]([C@H]2O[C@H](SC)[C@H](O)[C@@H](O)[C@H]2O)[C@H](C)Cl)N(C)C1 [Clindamycin HCl] | 0.755
Cc1cc(NS(=O)(=O)c2ccc(N)cc2)nc(C)n1 [sulfaisodimidine] | 0.686
CO[C@H]1/C=C/O[C@@]2(C)Oc3c(C)c(O)c4c(c3C2=O)C2=NC3(CCN(CC(C)C)CC3)NC2=C(NC(=O)/C(C)=C\C=C\[C@H](C)[C@H](O)[C@@H](C)[C@@H](O)[C@@H](C)[C@H](OC(C)=O)[C@@H]1C)C4=O [Rifabutin] | 1.35
NS(=O)(=O)c1cc(Cl)c(Cl)c(S(N)(=O)=O)c1 [Dichlorphenamide] | 1.01
